Hit rate of the full screen: of about 13,000 compounds, about 3,200 (25%) showed an effect of 50% or more. This is one part of the list.
Test system: P. falciparum stage V gametocytes
Design: BacTiter-Glo ATP luminescence viability of purified stage V gametocytes in 384-well plates, per cent inhibition versus DMSO
Conditions: 48 h, 5 µM; inhibitor

Q: With `O=C1C2=C(Nc3ccccc3SC2c2cccs2)c2ccccc21` (stereo not shown) [TCMDC-124060] as the compound, how does the “% Inhibition” value read?
A: -4.275%

Q: How did the “% Inhibition” value turn out when `CN1C(C)(C)CC(NC(=O)c2ccc(-c3nc4ccc(Cl)cc4[nH]3)cc2)CC1(C)C` [TCMDC-139262] was run?
A: -8.23%

Q: For `N#Cc1ccc(N2CCN(Cc3cccc(-c4ccc(-c5nc6ccccc6[nH]5)cc4)c3)CC2)nc1.O=C(O)C(F)(F)F` [TCMDC-133937], which “% Inhibition” value is on record?
A: 5.421%

Q: For `COc1cc2c(cc1COc1ccccc1)CCN1Cc3cc(OC)c(OC)cc3CC21` (stereo not drawn) [TCMDC-141984], which “% Inhibition” value is on record?
A: -4.56%

Q: How did the “% Inhibition” value turn out when `CC(C)CNC(=O)c1cncc(-c2cccc(CNC3Cc4ccccc4C3)c2)c1` [TCMDC-134219] was run?
A: -68.65%

Q: Which “% Inhibition” value does the source give for `CCn1c(-c2nonc2N)nc2c(-c3cccc(NC(=O)Nc4ccc(C(F)(F)F)cc4)c3)ncc(OCCCN)c21` [TCMDC-136179] here?
A: 115.3%

Q: For `CN(C)c1ccc(CN2CCC(NC(=O)c3ccc(-c4ccccc4Cl)s3)CC2)cc1` [TCMDC-134328], which “% Inhibition” value is on record?
A: -0.5721%

Q: How did the “% Inhibition” value turn out when `CS(=O)(=O)c1ccc(CCNCc2ccc(-c3ccc(CN(C(=O)C4CCCC4)C4CCN(Cc5ccccc5)CC4)cc3)nc2)cc1` [TCMDC-141511] was run?
A: 48.38%

Q: `CCN(CC)CCN(Cc1ccc(-c2ccc(C(F)(F)F)cc2)cc1)C(=O)Cn1cc(Cc2cnn(C)c2)c(=O)n2nc(-c3ccccc3)cc12` [TCMDC-140690] was tested. Which “% Inhibition” value did it give?
A: 119.2%

Q: Which “% Inhibition” value does the source give for `CN(C)CCNC(=O)c1ccc2c(c1)n(C1CCN(S(=O)(=O)c3ccc(-c4ccccc4)cc3)CC1)c(=O)n2CC1CCCCC1` [TCMDC-135414] here?
A: 22.96%

Q: For `CCCc1ccccc1Nc1nc(C)cc(N(CC)CCCN2CCCCC2)n1` [TCMDC-132434], which “% Inhibition” value is on record?
A: 49.3%

Q: `COCCNCc1ccc(-c2ccccc2CNC2CCN(Cc3ccccc3)CC2)cc1` [TCMDC-140471] was tested. Which “% Inhibition” value did it give?
A: 43.38%

Q: With `O=C(/C=C/c1ccc(Cl)cc1)Nc1ccc2nc(CN3CCCC3)ccc2c1` [TCMDC-135629] as the compound, how does the “% Inhibition” value read?
A: -22.56%

Q: Which “% Inhibition” value does the source give for `N#Cc1ccc(CN2CCCN(Cc3cccc(NC(=O)c4cc5ccccc5s4)c3)CC2)cc1` [TCMDC-141866] here?
A: -28.76%

Q: For `NS(=O)(=O)CCc1cccc(Nc2nccc(-c3c(-c4cccc(NC(=O)c5c(F)cccc5F)c4)nn4ccccc34)n2)c1` [TCMDC-135791], which “% Inhibition” value is on record?
A: -73.1%

Q: Which “% Inhibition” value does the source give for `CNCCNCc1cccc(-c2ccc(-c3nc4cc(C(F)(F)F)ccc4[nH]3)s2)c1.O=C(O)C(F)(F)F` [TCMDC-132830] here?
A: 50.68%

Q: How did the “% Inhibition” value turn out when `COc1ccc2nccc([C@@H](O)CN3CCC(NCCOc4ccncc4)CC3)c2c1` [TCMDC-140574] was run?
A: 11.37%

Q: Which “% Inhibition” value does the source give for `O=C(Cc1c[nH]cn1)Nc1ccc(-c2ccc(-c3nc4cc(C(F)(F)F)ccc4[nH]3)s2)cc1` [TCMDC-136944] here?
A: -5.397%

Q: How did the “% Inhibition” value turn out when `Cc1cc(NC(c2ccc(Cl)cc2)c2ccc3cccnc3c2O)no1` (stereo not drawn) [TCMDC-123828] was run?
A: 23.63%

Q: Which “% Inhibition” value does the source give for `CCCOc1ccccc1C(=O)Nc1nonc1-c1ccc(OCC)c(OCC)c1` [TCMDC-124767] here?
A: 53.72%

Q: `Cc1cccc2nc(-c3cccc(-c4ccc(NC(=O)NC5CC5c5ccccc5)cc4)c3)[nH]c12` (stereo not drawn) [TCMDC-133252] was tested. Which “% Inhibition” value did it give?
A: -20.42%

Q: `CN(c1ccc(F)cc1)S(=O)(=O)c1ccc(Cl)c(C(=O)Nc2cccc(C#N)c2)c1` [TCMDC-123717] was tested. Which “% Inhibition” value did it give?
A: 11.84%

Q: With `Cc1ccc(CN=C(N)NC(=O)c2nc(Cl)c(NCc3ccc(Cl)cc3)nc2N)c(C)c1` [TCMDC-138938] as the compound, how does the “% Inhibition” value read?
A: 26.05%

Q: Which “% Inhibition” value does the source give for `CN1CCC(NCc2ccc(-c3cccc(S(=O)(=O)NCc4ccccc4)c3)cc2)CC1` [TCMDC-132238] here?
A: 104.8%

Q: Which “% Inhibition” value does the source give for `COc1cc(Nc2ncc3c(C)nc(-c4cccc(Nc5ccc(CN6CCS(=O)(=O)CC6)cc5)c4)n3n2)cc(OC)c1OC` [TCMDC-136003] here?
A: 62.52%

Q: With `Cc1ccc(NC(=O)NCCCCCN2CCC(c3c[nH]c4ccccc34)CC2)cc1I` [TCMDC-139200] as the compound, how does the “% Inhibition” value read?
A: 66.97%

Q: How did the “% Inhibition” value turn out when `CC1(C)N=C(NC(=O)Nc2ccc([N+](=O)[O-])cc2)N=C(N)N1OCc1cccc2ccccc12` [TCMDC-131582] was run?
A: 35.05%

Q: How did the “% Inhibition” value turn out when `FC(F)(F)c1ccc2nc(-c3ccc(-c4cccc(CN5CCN(CCN6CCOCC6)CC5)c4)cc3)[nH]c2c1` [TCMDC-133943] was run?
A: -11.41%

Q: `N#Cc1ccc2c(c1)CCN(CCC1CCC(NC(=O)c3cccc(-c4ccc(F)cc4)c3)CC1)CC2` (stereo not shown) [TCMDC-139679] was tested. Which “% Inhibition” value did it give?
A: -51.12%

Q: Which “% Inhibition” value does the source give for `O=C(CSc1n[nH]c(-c2ccccc2Br)n1)c1c[nH]c2ccccc12` [TCMDC-123710] here?
A: 82.49%

Q: Which “% Inhibition” value does the source give for `Cc1c(F)cc(C(=O)NC2CC2)cc1-c1ccc2c(cnn2S(=O)(=O)c2ccc(Cl)s2)c1` [TCMDC-135232] here?
A: 32.9%

Q: Which “% Inhibition” value does the source give for `Cc1nc2ccccc2n1C1CC2CCC(C1)N2Cc1nccn1-c1ccccc1` (stereo not shown) [TCMDC-134167] here?
A: -3.664%

Q: For `N#Cc1ccc(CNCCCCCCNCc2ccc(C#N)c3ccccc23)c2ccccc12` [TCMDC-137849], which “% Inhibition” value is on record?
A: 40.84%

Q: `Cc1ccccc1NC(=S)NC1CCN(CCCCCNC(=O)/C=C/c2ccc(Cl)c(Cl)c2)CC1` [TCMDC-135897] was tested. Which “% Inhibition” value did it give?
A: 97.66%

Q: For `COc1ccc(Cl)cc1NC(=O)Nc1ccc2c(c1)CCN(C1CCC1)CC2` [TCMDC-136006], which “% Inhibition” value is on record?
A: 9.191%

Q: `CCN(CC)C(=O)C1CCCN(C(=O)Nc2cc(C(F)(F)F)cc(C(F)(F)F)c2)C1` (stereo not drawn) [TCMDC-124042] was tested. Which “% Inhibition” value did it give?
A: -75.6%

Q: `COCc1nc(N)nc(N)c1-c1ccc(Cl)c(Cl)c1` [TCMDC-137373] was tested. Which “% Inhibition” value did it give?
A: -9.797%

Q: For `CCOc1ccc(-c2nc(NC(=O)Cc3cccc(OC)c3)sc2C)cc1` [TCMDC-123618], which “% Inhibition” value is on record?
A: -21.09%

Q: Which “% Inhibition” value does the source give for `COC(=O)[C@@H](NC(=O)[C@@H](Nc1ccc(C#N)c2ccccc12)C(C)(C)C)c1ccc(O)cc1` [TCMDC-136607] here?
A: 78.97%

Q: Which “% Inhibition” value does the source give for `COc1ccc2nccc(NN=Cc3ccncc3)c2c1` [TCMDC-142033] here?
A: 25.13%

Q: `Clc1ccc(OCc2ccccc2)c(-c2nc(-c3nc4ncc(Br)cc4[nH]3)cs2)c1` [TCMDC-136729] was tested. Which “% Inhibition” value did it give?
A: -65.34%

Q: With `O=C(CCCCCNC(=O)c1ccc(O)c(-c2cccc(C(F)(F)F)c2)c1)NCCN1CCCCC1` [TCMDC-140814] as the compound, how does the “% Inhibition” value read?
A: -2.677%

Q: With `CN1CCC(NCc2ccc(-c3cnc(NCc4ccccc4)nc3)cc2)CC1` [TCMDC-134120] as the compound, how does the “% Inhibition” value read?
A: 82.56%

Q: `CCOC(=O)c1[nH]c2cc(Cl)cc(Cl)c2c1/C=C/C(=O)Nc1ccc(-c2cnc(NC(C)=O)[nH]2)cc1` [TCMDC-137161] was tested. Which “% Inhibition” value did it give?
A: -8.366%

Q: How did the “% Inhibition” value turn out when `C/C=C/COc1ccc(-c2c(C)[nH]c(C)c(Cl)c2=O)cc1` [TCMDC-134729] was run?
A: 76.24%

Q: How did the “% Inhibition” value turn out when `CN(C)CCCOc1cccc(NC(=O)Nc2ccc(Cl)c(Cl)c2)c1` [TCMDC-139538] was run?
A: -5.244%

Q: For `COCCN1CCN(Cc2cccc(-c3ccc(-c4nc5ccccc5[nH]4)cc3)c2)CC1` [TCMDC-133023], which “% Inhibition” value is on record?
A: -14.55%

Q: How did the “% Inhibition” value turn out when `COCC(=O)N(Cc1ccccc1-c1cccc(CNCCc2ccccc2)c1)C1CCN(Cc2ccccc2)CC1` [TCMDC-140533] was run?
A: 103.5%

Q: For `CCCCCCCn1c2c(c(=N)c3c1CCC3)CCCC2` [TCMDC-125606], which “% Inhibition” value is on record?
A: 41.76%

Reference: article PMC4552634, “A New Set of Chemical Starting Points with Plasmodium falciparum Transmission-Blocking Potential for Antimalarial Drug Discovery” (PLoS ONE, 2015)
